Test results as given in PubChem BioAssay (EPA / NIEHS).
Results filed as inconclusive are left out. Active and inactive are the calls of the source. How the source made its calls, unless noted: active means hit-call score of the fitted dose curve at least 0.9, where 1 is the maximum; inconclusive means response in the unintended direction; inactive means score below 0.9.

Columns and labels:
[1] = TOX21_p53_BLA_p2_viability: Viability Assessment in the Tox21 HCT-116 p53 Agonism Beta-lactamase Assay, Phase 2 (AID 2283591);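 further: actives lower the ATP signal meaning cytotoxicity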
Summary of the method: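 HCT-116 p53-bla cells (4000/well) rested 5 h at 37C, then received compounds in DMSO (217-fold dilution) for 16 h at 37C, 5% CO2. After the CCF4 read, CellTiter-Glo was added; ATP luminescence was read after 30 min at room temperature.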

[2] = target: Cellular tumor antigen p53 (Homo sapiens) (UniProt P04637); test: TOX21_p53_BLA_p2_ratio: Tox21 HCT-116 p53 Agonism Beta-lactamase Assay, Ratio, Phase 2 (AID 2283592)
Sequence of Cellular tumor antigen p53 (Homo sapiens) (P04637 whole entry, looked up): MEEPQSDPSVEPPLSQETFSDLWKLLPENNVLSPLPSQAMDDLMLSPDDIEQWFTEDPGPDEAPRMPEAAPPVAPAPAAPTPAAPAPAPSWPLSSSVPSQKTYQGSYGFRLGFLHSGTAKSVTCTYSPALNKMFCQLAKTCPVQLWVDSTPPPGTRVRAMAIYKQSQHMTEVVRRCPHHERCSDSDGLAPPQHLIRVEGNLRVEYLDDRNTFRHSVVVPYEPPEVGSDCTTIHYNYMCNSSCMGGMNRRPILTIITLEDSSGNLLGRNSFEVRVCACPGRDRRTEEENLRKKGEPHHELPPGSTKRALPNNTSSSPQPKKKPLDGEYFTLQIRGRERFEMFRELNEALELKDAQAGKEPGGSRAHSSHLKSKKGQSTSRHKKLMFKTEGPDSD
Summary of the method: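 Readout: blue/green (460/530 nm) FRET emission ratio after 2 h CCF4-AM loading at room temperature, excitation 405 nm. HCT116 p53 bla cells, 16 h compound exposure at 37C, 5% CO2; agonist direction fitted against DMSO baseline.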

[3] = TOX21_p53_BLA_p3_viability: Viability Assessment in the Tox21 HCT-116 p53 Agonism Beta-lactamase Assay, Phase 3 (AID 2283593);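 further: cells exposed to compound for 16 h before reading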
Summary of the method: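 HCT-116 cells (4000/well) rested 5 h at 37C, then got DMSO compounds by pin tool (217-fold dilution) for 16 h at 37C, 5% CO2. After the bla read, CellTiter-Glo was added and luminescence read at 30 min, room temperature.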

[4] = TOX21_p53_BLA_p4_viability: Viability Assessment in the Tox21 HCT-116 p53 Agonism Beta-lactamase Assay, Phase 4 (AID 2283597);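 further: hits lower the luminescence signal meaning cytotoxicity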
Summary of the method: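 ATP content by CellTiter-Glo luminescence, 30 min RT, read after the beta-lactamase ratio step. Cells: HCT116, 4000/well, compound added after 5 h, exposure 16 h at 37C. Signal loss = reduced viability.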

[5] = target: Cellular tumor antigen p53 (Homo sapiens) (UniProt P04637); test: TOX21_p53_BLA_p5_ratio: Tox21 HCT-116 p53 Agonism Beta-lactamase Assay, Ratio, Phase 5 (AID 2283599)
Summary of the method: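 HCT-116 cells carrying a p53-inducible beta-lactamase reporter were seeded at 4000 cells/well and dosed after 5 h with compound in DMSO (217-fold dilution). After 16 h at 37C, CCF4-AM substrate was added for 2 h, and the 460/530 nm emission ratio was scored as gain-of-signal versus DMSO.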

[6] = TOX21_p53_BLA_p5_viability: Viability Assessment in the Tox21 HCT-116 p53 Agonism Beta-lactamase Assay, Phase 5 (AID 2283600)
Summary of the method: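 ATP luminescence (CellTiter-Glo, 30 min, RT) served as the viability read-out, with loss of signal indicating cytotoxicity. Compounds in DMSO were pinned at a 217-fold dilution onto 4000 cells/well and incubated 16 h, 37C.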

[7] = target: Cellular tumor antigen p53 (Homo sapiens) (UniProt P04637); test: TOX21_p53_BLA_p4_ratio: Tox21 HCT-116 p53 Agonism Beta-lactamase Assay, Ratio, Phase 4 (AID 2283601)
Summary of the method: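 HCT116 cells carrying an inducible beta-lactamase reporter were plated at 4000 cells/well, rested 5 h, then exposed to compounds in DMSO (217-fold dilution) for 16 h at 37C. CCF4-AM substrate was loaded 2 h at room temperature; 460/530 nm emission ratio scored gain-of-signal versus DMSO.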

[8] = CCTE_Harrill_HTTr_Viability_MCF7: CCTE's 6-hour Cell Viability Assessment for the High-Throughput Transcriptomics (HTTr) Platform, in MCF-7 cells cultured in DMEM + 10% fetal bovine serum, Harrill Lab (AID 2284010; active means hit-call score of the fitted dose curve at least 0.9, where 1 is the maximum; inactive means score below 0.9)
Summary of the method: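 Propidium iodide exclusion, imaged by high-content analysis, gauged viability after a six-hour exposure across eight concentrations. Cells were MCF-7 grown in DMEM with 10% fetal bovine serum; fits run in both directions against DMSO.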

[9] = CCTE_Harrill_HTTr_Apoptosis_MCF7: CCTE's 6-hour Apoptosis Assessment for the High-Throughput Transcriptomics (HTTr) Platform, in MCF-7 cells cultured in DMEM + 10% fetal bovine serum, Harrill Lab (AID 2284011; active means hit-call score of the fitted dose curve at least 0.9, where 1 is the maximum; inactive means score below 0.9)
Summary of the method: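 Read-out: CellEvent Caspase 3/7 Green signal by high content imaging, gain-of-signal indicating apoptosis. MCF-7 cells, DMEM + 10% FBS, eight-point dilution series, 6 h exposure. Curves fitted bidirectionally relative to DMSO negative control.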

[10] = target: Thyroid hormone receptor alpha (Rattus norvegicus) + Thyroid hormone receptor beta (Rattus norvegicus) (UniProt P18113+P63059); test: TOX21_TR_LUC_GH3_Antagonist_Followup: Tox21 GH3 Thyroid Hormone Receptor Antagonism Luciferase Follow-Up Assay (AID 2283942)
Summary of the method: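 In a GH3 luciferase reporter line, test chemicals spanning 92 uM to 5nM final are co-incubated 24 h with 1.0 nM T3. Activity is expressed as relative luminescence units and analysed relative to DMSO.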

THRA (gene 7067) = THRA (gene 7067) (UniProt P10827); test: TOX21_TRA_COA_Antagonist_Followup_ratio: Tox21 Thyroid Hormone Receptor alpha Antagonism through Coactivator Recruitment Follow-Up Assay, Ratio (AID 2283953)
Sequence of THRA (gene 7067) (P10827 whole entry, looked up, the tested form may be a part): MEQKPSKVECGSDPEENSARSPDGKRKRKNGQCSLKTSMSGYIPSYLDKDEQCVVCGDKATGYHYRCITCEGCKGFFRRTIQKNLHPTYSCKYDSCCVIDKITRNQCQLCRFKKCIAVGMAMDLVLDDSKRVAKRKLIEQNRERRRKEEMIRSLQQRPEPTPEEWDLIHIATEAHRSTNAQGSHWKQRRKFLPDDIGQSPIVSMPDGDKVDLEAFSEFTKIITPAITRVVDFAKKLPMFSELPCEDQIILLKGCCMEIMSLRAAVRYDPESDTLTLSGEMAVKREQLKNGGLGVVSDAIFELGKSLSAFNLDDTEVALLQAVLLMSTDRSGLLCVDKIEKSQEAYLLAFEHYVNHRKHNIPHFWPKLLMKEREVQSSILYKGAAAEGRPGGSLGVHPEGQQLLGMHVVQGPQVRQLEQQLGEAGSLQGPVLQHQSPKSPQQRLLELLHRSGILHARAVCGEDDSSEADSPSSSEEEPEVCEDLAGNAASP
Summary of the method: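 GST-TRα LBD 2.5 nM, BSA 0.10%, + cpd; then FITC-SRC-2 peptide 200 nM + Tb-anti-GST Ab 2 nM. TR-FRET ratio 520/495 nm. Norm: DMSO = 0%, T3 = 100%.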

[11] = TOX21_TRB_BLA_Antagonist_Followup_viability: Viability Assessment in the Tox21 Thyroid Hormone Receptor beta Antagonism Beta-lactamase (BLA) Follow-Up Assay (AID 2283961)
Summary of the method: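 Viability read as CellTiter-Glo ATP luminescence (loss of signal = cytotoxicity) in the same plates as the TRβ-bla readout. TRβ-LBD/GAL4 UAS-bla HEK293T cells were exposed to compounds, 11 concentrations in triplicate, for 18 h at 37C/5% CO2.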

THRB (gene 7068) = THRB (gene 7068) (UniProt P10828); test: TOX21_TRB_COA_Antagonist_Followup_ratio: Tox21 Thyroid Hormone Receptor beta Antagonism through Coactivator Recruitment Follow-Up Assay, Ratio (AID 2283967)
Sequence of THRB (gene 7068) (P10828 whole entry, looked up, the tested form may be a part): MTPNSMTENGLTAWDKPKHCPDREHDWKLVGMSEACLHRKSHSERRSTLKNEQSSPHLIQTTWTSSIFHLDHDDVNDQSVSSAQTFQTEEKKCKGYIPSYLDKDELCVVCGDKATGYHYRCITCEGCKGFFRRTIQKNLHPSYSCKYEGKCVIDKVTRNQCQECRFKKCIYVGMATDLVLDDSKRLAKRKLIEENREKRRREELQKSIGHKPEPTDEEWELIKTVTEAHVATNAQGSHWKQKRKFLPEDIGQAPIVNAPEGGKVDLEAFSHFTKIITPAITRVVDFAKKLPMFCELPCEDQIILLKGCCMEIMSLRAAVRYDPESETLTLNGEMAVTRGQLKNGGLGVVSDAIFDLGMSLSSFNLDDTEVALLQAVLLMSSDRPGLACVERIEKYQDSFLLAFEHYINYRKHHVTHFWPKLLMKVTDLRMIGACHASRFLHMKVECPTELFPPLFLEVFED
Summary of the method: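 Coactivator (SRC-2) recruitment to purified GST-TRβ ligand-binding domain is monitored by terbium-to-fluorescein energy transfer, emission ratio 520:495 nm. DMSO wells define 0% and T3 wells 100% activity.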

[12] = TOX21_TR_RXR_BLA_Antagonist_Followup_viability: Viability Assessment in the Tox21 Thyroid Hormone Receptor beta Retinoid X Receptor alpha (RXRa) Antagonism Beta-lactamase (BLA) Follow-Up Assay (AID 2283979)
Summary of the method: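 RXRa-UAS-bla HEK293T cells seeded 2,500/well in phenol red-free DMEM with 2% charcoal-stripped FBS, attached 5 h, then exposed to compounds at 11 concentrations in triplicate for 16 h at 37C/5% CO2. Viability read by CellTiter-Glo ATP luminescence; bidirectional fit versus DMSO.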

Measured: outcome

COC(=O)C1=C(C)NC(C)=C(C(=O)O[C@@H]2CCCN(Cc3ccccc3)C2)[C@@H]1c1cccc([N+](=O)[O-])c1
inactive: [1] | [2] | [3] | [4] | [5] | [6] | [7]

CC(C)OC(=O)C(C)N(C(=O)c1ccccc1)c1ccc(F)c(Cl)c1 (centres undefined)
inactive: [1] | [2] | [3] | [4] | [5] | [6] | [7]

CCOc1ccc(NC(C)=O)cc1N
inactive: [1] | [2] | [3] | [4] | [5] | [6] | [7]

O=[N+]([O-])c1ccc(CCO)cc1
inactive: [1] | [2] | [3] | [4] | [5] | [7]

[O-][N+](=Nc1ccccc1)c1ccccc1
inactive: [1] | [2] | [3] | [4] | [5] | [6] | [7]

CC1Cc2ccccc2N1NC(=O)c1ccc(Cl)c(S(N)(=O)=O)c1 (centres undefined)
inactive: [1] | [2] | [3] | [4] | [5] | [6] | [8] | [9]

CC(=O)NO
inactive: [1] | [2] | [3] | [4] | [5] | [6] | [7]

CCOc1ccc(N=Nc2ccc(N)cc2N)cc1
inactive: [1] | [2] | [3] | [4] | [5] | [6] | [7]

CCOC(=O)COc1ccc2c(=O)cc(-c3ccccc3)oc2c1
inactive: [1] | [2] | [3] | [4] | [5] | [6] | [7]

S=c1nccc[nH]1
inactive: [1] | [2] | [3] | [4] | [5] | [6] | [7]

Cc1c(Nc2ncccc2C(=O)O)cccc1C(F)(F)F
inactive: [1] | [2] | [3] | [4] | [5] | [6] | [7] | [10] | THRA (gene 7067) | [11] | THRB (gene 7068) | [12]

CC(=O)Nc1cccc(O)c1
inactive: [1] | [2] | [3] | [4] | [5] | [6] | [7]
